# A selection: hits, their analogues and other compounds. The true share with any hit is near 14%.
# Shiga inhibitor – blocks Shiga toxin action in Vero cells; AID 2315; Vero cells, Shiga toxin protein synthesis inhibition reporter; inhibition, % at 38.7 µM; hit rate 9.2% among 290,000; in the data active = inhibition mostly above about 28%, no sharp cut-off; inactive = mostly below about 43%
# LmPK inhibitor – inhibitors of Leishmania mexicana pyruvate kinase; Q27686; purified LmPK, Kinase-Glo ATP luminescence, 1 h; Potency, µM (highest dose often 57.5 µM), actives largely listed as inhibitors; hit rate 0.37% among 290,000
# Target sequence (Q27686 whole entry, looked up): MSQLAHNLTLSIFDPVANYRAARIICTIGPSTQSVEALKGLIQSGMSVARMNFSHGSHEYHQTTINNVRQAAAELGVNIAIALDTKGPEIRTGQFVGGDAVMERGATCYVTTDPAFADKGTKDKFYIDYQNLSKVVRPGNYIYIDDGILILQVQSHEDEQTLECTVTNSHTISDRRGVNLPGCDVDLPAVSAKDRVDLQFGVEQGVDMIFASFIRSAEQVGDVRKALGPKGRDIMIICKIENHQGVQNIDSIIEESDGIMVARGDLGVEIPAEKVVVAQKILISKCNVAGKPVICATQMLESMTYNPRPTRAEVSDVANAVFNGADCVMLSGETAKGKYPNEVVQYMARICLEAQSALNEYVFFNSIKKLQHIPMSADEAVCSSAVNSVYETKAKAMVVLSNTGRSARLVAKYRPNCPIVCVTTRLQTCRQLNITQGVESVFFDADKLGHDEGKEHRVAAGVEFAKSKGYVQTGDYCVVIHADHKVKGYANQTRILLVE
#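 0.1 nM LmPK, 0.5 mM PEP, 0.1 mM ADP; 50 mM imidazole pH 7.2, 7 mM MgCl2, 50 mM KCl; 1 h RT. Kinase-Glo luminescence readout, normalized to no-enzyme (full inhibition) and uninhibited wells.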
# FBPA Giardia inh – inhibitors of Giardia lamblia fructose-1,6-bisphosphate aldolase. Potency, µM (doses to about 59.6 µM), actives largely listed as inhibitors. AID 2451. A8B2U2. hit rate 0.71% among 290,000. purified Giardia FBPA; also: nearly all actives have a fitted effect of over 55% in size
#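 Giardia FBPA (40 nM reagent) was preincubated 10 min at RT with compound (up to 57.5 uM final), then substrate plus GAPDH/TPI/NAD/arsenate coupling system with diaphorase/resazurin was added; resorufin fluorescence (525/598 nm) was read after 20 min.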
# Cycloheximide cs – counter-screen hit for Shiga toxin inhibitors, cycloheximide | cell reporter, cycloheximide protein synthesis inhibition counterscreen | max response, % | hit rate 12% among 300,000; in the data active = max response mostly above about 13%, no sharp cut-off; inactive = mostly below about 14%; also: read at 38.3 µM for the half of the compounds with a filed dose
# NS1 function inh – inhibitors of influenza NS1 protein function; Potency, µM (series often up to 46.1 µM); hit rate 0.4% among 270,000; AID 2326; calls by dose curve; also: actives are rising curves; nearly all actives have a fitted effect of over 50% in size
#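 Growth recovery, yeast-based: influenza A NS1 expressed in S. cerevisiae causes slow growth, and suppressors are detected by OD600. The parent strain without NS1 is used as positive control.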
# Hits are given with their value; – = inactive; ? = inconclusive; · = no result shown; + = active, no number; ! = not confirmed by another sample; [ ] = dose if it differs, or a comment. Unless noted, calls follow the shape of the dose curve; as a rule, active = well fitted curve in the direction sought with a large enough effect; inconclusive = small, poorly fitted or top-dose-only effect, or another doubt; inactive = no such curve, though single readings can be large; an effect the other way counts as inactive or inconclusive.
SMILES,Shiga inhibitor,LmPK inhibitor,FBPA Giardia inh,Cycloheximide cs,NS1 function inh
CCN(Cc1ccccc1)C(=O)c1cc(COc2c(F)cccc2F)on1,–,–,–,13,–
O=C(O)CSc1nnc(NC(=O)c2ccc3c(c2)OCO3)s1,–,–,–,–,·
O=C1CCCC/C1=N\Nc1ccc(C2CCCCC2)cc1,64,–,–,39,–
C#CC(C)(CC)NC(=O)Cn1nnc(-c2cccc(C(F)(F)F)c2)n1 (configuration not stated),–,–,–,–,·
O=C(Nc1ccccc1)N1CCCC1,–,–,–,–,–
CC(C)C[C@@H](CC(=O)N[C@H](CC(=O)N[C@@H]1CCCC[C@H]1C(=O)N[C@H](CC(=O)N[C@@H](CCC(=O)O)CC(=O)O)Cc1ccccc1)C(C)C)NC(=O)[C@@H]1CNCC[C@H]1N,·,·,–,·,·
NC(=O)c1sc2nc(-c3cccs3)ccc2c1N,64,–,–,49,–
O=C(/C=C/c1ccccc1[N+](=O)[O-])N1CCc2ccccc2C1,–,–,–,21,–
Cc1cc(C(=O)Nc2cccc(NC(=O)c3ccco3)c2)ccc1[N+](=O)[O-],27,–,·,19,–
O=C(c1ccco1)N1CCCC(Nc2ccc3c(c2)OCCO3)C1 (configuration not stated),85,–,·,43,–
CCOc1ccc(OCC)c(NC(=O)C2CCN(c3cnccn3)CC2)c1,–,–,·,–,–
CCCCCCC1(C)NC(c2ccc3c(c2)OCO3)=CC(c2cc(Br)ccc2O)N1 (configuration not stated),–,·,·,–,·
CCOC(=O)CNC(=O)O[C@@H]1C(=O)c2cc(Br)ccc2O[C@H]1c1cccc(OC)c1,·,·,–,·,·
CC(=O)c1ccc(NC(=O)C(NC(=O)c2ccccc2)=C(C)C)cc1,–,–,–,–,·
CN1C(=O)C[C@H](C(=O)O)[C@@H]1c1cccnc1,–,·,–,–,·
CC(NC(=O)CCc1nnc(Cc2cccc(C(F)(F)F)c2)o1)C1CC1 (configuration not stated),92,–,–,53,–
COc1ccccc1CNc1ccnc(-c2ccc3c(c2)OCO3)n1,·,·,–,·,·
CN(Cc1ccccc1)C(=O)COC(=O)c1ccc(Cl)cc1N,–,–,–,29,·
CC1CCCC(NC(=S)NC(=O)c2ccccc2Br)C1C (configuration not stated),+,–,–,–,–
O=S(=O)(c1ccccc1)N1CCC2(CCCN(c3ccccn3)C2)CC1,·,·,–,·,·
CS(=O)(=O)Nc1cccc(C2=NN(C(=O)c3cccc([N+](=O)[O-])c3)C(c3cccs3)C2)c1 (configuration not stated),–,–,–,–,–
Brc1ccc(OCc2nc(-c3ccccn3)n[nH]2)cc1,–,–,?,28.8,–
CCn1c(C)nc2cc(C(=O)NNC(=S)Nc3ccc(Cl)cc3Cl)ccc21,–,–,?,16,–
COc1ccc(Nc2nc(C)c3ccccc3n2)cc1,135,–,–,27,–
COc1cc2c(cc1OC)C1O[C@](CCCCN3C(=O)c4ccccc4C3=O)(C2)Oc2cc(C)n(Cc3ccccc3)c(=O)c21,–,–[11.5 µM],–[12.9 µM],–,–
SMILES,Shiga inhibitor,LmPK inhibitor,FBPA Giardia inh,Cycloheximide cs,NS1 function inh
COC(=O)/C(C#N)=C/c1c(Oc2cccc(C)c2C)nc2ccccn2c1=O,–,–,–,–,–
COC(=O)c1cc(S(=O)(=O)NCCCN2CCCC2=O)cn1C,–,–,–,–,–
N#C/C(=C/c1ccc(N2CCOCC2)o1)c1ccc(Br)cc1,109,–,·,77,–
O=C(c1ccc(-n2cccn2)cc1)N1CCc2ccccc2C1,–,–,–,24,–
CCOC(=O)c1sc(NC(=O)c2ccc(OC(C)=O)cc2)nc1C,55.7,?,–,20.6,–
O=C(/C=C/Nc1ccc(Oc2ccccc2Cl)cc1)c1ccco1,117,–,–,37,–
COc1ccc(-n2c(=O)c(-c3cccs3)nc3cncnc32)cc1,·,·,–,·,·
Cc1ccc(NC(=O)Cn2cccc2)c(C)c1,–,–,–,–,–
CC1=C(C(=O)OCc2ccccc2)C(c2ccc(C3CCCCC3)cc2)NC(=O)N1CCCCCC(=O)O (configuration not stated),·,·,–,·,·
O=C(CSc1nc2ccccc2[nH]1)N=Nc1c(O)[nH]c2ccccc12,–,–,–,17,–
CC(=O)NCCC(=O)Nc1nc2ccc(Oc3ccccc3)cc2s1,101,–,–,62,–
CC(=O)c1ccc(N(CC(=O)NCCc2ccccc2)C(=O)c2csnn2)cc1,–,–,–,–,–
Cc1ccc(C(=O)Nc2ccc(N3CCN(S(C)(=O)=O)CC3)cc2)cc1,–,–,–,–,–
O=C(Cn1c(NCCCO)nc2ccccc21)c1ccc(Cl)cc1Cl,–,–,?,–,–
Cc1ccc(C(=O)N/N=C/C=C/c2ccccc2)cc1,–,–,–,25,–
NC(=O)C1CC(=O)N(c2ccc(OCc3ccc(Cl)cc3)cc2)C1 (configuration not stated),78.9,–,–,49.6,–
CCC/C=N/NC(=O)c1ccc(F)cc1,75,–,–,24,·
CC(C)c1ccc(/C=C/C(=O)NCCC2=CCCCC2)cc1,–,–,–,17,–
O=C(N/N=C/c1ccco1)c1[nH]ncc1Br,120.5,–,·,43.2,–
COC(=O)c1ccc(N2CCN(c3ccccc3)CC2)c(N)c1,–,–,–,16,–
CNCc1ccccc1Sc1ccc(O)c(O)c1,–,–,2.5µM,–,–
CC(C)C(=O)Nc1ccc(Oc2ccc3c(c2)C(=O)NC3=O)cc1,–,–,–,–,–
CC(Sc1nnc(-c2cccnc2)n1-c1ccccc1F)C(=O)N1CCCc2ccccc21 (configuration not stated),–,–,–,17,–
O=C1C=C(N2CCOCC2)C2(CCCCC2)O1,–,–,–,28,–
Cn1ccc(C(=O)N2CCCc3ccccc32)n1,–,–,–,–,–
SMILES,Shiga inhibitor,LmPK inhibitor,FBPA Giardia inh,Cycloheximide cs,NS1 function inh
Cc1ccc(S(=O)(=O)N2CCc3nc(COc4ccccc4)c4c(c3C2)CO[C@@H](C)C4)cc1,·,–[11.5 µM],–[12.9 µM],·,·
CCOC(=O)c1ccc(-c2nnc(-c3ccc(Cl)cc3Cl)o2)cc1,–,–,–,9.6,–
Cc1cccc(OCC(=O)Nc2ccc3nc(C)sc3c2)c1,63,–,–,–,–
O=C1NC(=S)N(C(=O)c2ccc(F)cc2)/C1=C/c1ccccc1,–,–,–,14.4,–
COC(=O)N1CCC2(CC1)CN(C(=O)Nc1cccc(C#N)c1)C2,·,·,–,·,·
COc1ccc(N/N=C(\C#N)C(=N)N2CCOCC2)cc1,–,–,–,29,·
Cc1ccc(NC(=O)CCOc2ccccc2C)cc1C,–,–,–,25.5,–
O=C(CSc1nnc(-c2ccco2)n1Cc1ccccc1)OC1CCCCC1,84,–,–,24,–
CC(C)c1onc(C(=O)NCc2cccs2)c1[N+](=O)[O-],–,–,–,–,·
CC1=C/C(=N/O)C([C@H]2C=C(C)CC(C)(C)[C@@H]2O)C(C)(C)C1 (some centres not stated),·,·,·,·,–
CCn1c(=O)c(C(=O)Nc2ccccc2)c(O)c2ccccc21,–,–,–,–,–
Cc1ccccc1Nc1oc(-c2ccccc2)nc1-c1ccccc1,·,·,–,·,·
O=C(Nc1ccc(N2CCN(C(=O)c3ccc(Cl)cc3)CC2)cc1)c1cc2ccccc2o1,–,–,–,–,–
Cc1nc(-c2ccc(NC(=O)c3ccc(Br)o3)cc2)cs1,114.5,?,–,55.8,–
Oc1cc(-n2cccn2)c(O)cc1-n1cccn1,70.1,–,?,37.0,–
CN(C)c1ccc2nc3c(=O)[nH]c(=O)nc-3n(CC(O)C(O)C(O)CO)c2c1 (configuration not stated),–,–,–,–,–

# From PubChem
